We go through eleven sequences from publication PMC8384837, “Expanding the binding specificity for RNA recognition by a PUF domain”.

Common to all, as to assay: yeast three-hybrid, YBZ-1, SC-Leu-His + 0.5 mM 3-AT, 4 days
Conditions in all cases: tags: N-Gal4 AD-HA kept; label: inside an RPR1-promoter hybrid RNA with tandem MS2 sites; ssRNA

The target in one assay is PUM1 PUF domain R5-SAG (Homo sapiens, UniProt Q14671 828-1176, C1007S;R1008A;Q1011G). A digest of the protocol:
(§1)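 The interaction score is the logarithmic change in variant frequency from input to selection. It uses log2, with a pseudocount of 1 for absent variants, and frequencies came from PCR-amplified, Illumina-sequenced repeat regions. The libraries were Pumilio-1 PUF domains randomized at the three base-contacting residues per repeat, co-expressed with matching RNA elements in strain YBZ-1 (LexA–MS2 coat fusion, HIS3 reporter). Plating lasted four days on SC-Leu (input) or SC-Leu-His + 0.5 mM 3-AT (selection).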

The target of another assay is PUM1 PUF domain R3-SPF (Homo sapiens, UniProt Q14671 828-1176, C935S;R936P;Q939F). In short, it runs like this: as §1
A further assay has as its target PUM1 PUF domain R3-PWS (Homo sapiens, UniProt Q14671 828-1176, C935P;R936W;Q939S). A digest of the protocol:
as §1

Another assay has as its target PUM1 PUF domain R7-RSK (Homo sapiens, UniProt Q14671 828-1176, S1079R;N1080S;E1083K). In short, it runs like this: as §1
The target in another assay is PUM1 PUF domain R8-WWR (Homo sapiens, UniProt Q14671 828-1176, N1122W;Y1123W;Q1126R). In short, it runs like this: as §1
Another assay addresses PUM1 PUF domain R8-GWN (Homo sapiens, UniProt Q14671 828-1176, N1122G;Y1123W;Q1126N). A digest of the protocol: as §1
The target of another assay is PUM1 PUF domain R1-TLR (Homo sapiens, UniProt Q14671 828-1176, S863T;R864L;Q867R). A digest of the protocol: as §1
For a further assay, the target named is PUM1 PUF domain R1-YCR (Homo sapiens, UniProt Q14671 828-1176, S863Y;R864C;Q867R). A digest of the protocol:
as §1

Another assay deals with PUM1 PUF domain R5-RMW (Homo sapiens, UniProt Q14671 828-1176, C1007R;R1008M;Q1011W). A digest of the protocol:
as §1

A further assay addresses T1, PUM1 PUF domain R6-RYR (Homo sapiens, UniProt Q14671 828-1176, N1043R;Q1047R).
T1 sequence: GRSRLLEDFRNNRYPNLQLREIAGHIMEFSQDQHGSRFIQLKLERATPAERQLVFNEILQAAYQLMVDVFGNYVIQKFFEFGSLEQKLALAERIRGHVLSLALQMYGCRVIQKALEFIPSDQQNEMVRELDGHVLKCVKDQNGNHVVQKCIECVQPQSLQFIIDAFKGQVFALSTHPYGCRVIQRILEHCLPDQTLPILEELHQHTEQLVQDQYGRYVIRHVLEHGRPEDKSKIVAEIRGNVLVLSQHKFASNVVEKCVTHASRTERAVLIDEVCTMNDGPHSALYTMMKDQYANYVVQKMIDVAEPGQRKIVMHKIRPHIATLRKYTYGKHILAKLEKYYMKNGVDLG
In short, it runs like this:
as §1

“GGCUAGAACUAGUGGAUCCCCCGGCGCCCGGCGGCUCGAGCCCGGGUAAGUGUGAAUAGUCUGCAUGCCGCCGGGCGCCAUGCCUGCAGGUCGACUCUAGAAAACAUG”: the binding signal with PUM1 PUF domain R5-SAG is 3.06 log2 enrichment (interaction score).
As to “GGCUAGAACUAGUGGAUCCCCCGGCGCCCGGCGGCUCGAGCCCGGGUAAGUGUAAUUAGUCUGCAUGCCGCCGGGCGCCAUGCCUGCAGGUCGACUCUAGAAAACAUG”, the values for the binding signal with PUM1 PUF domain R3-SPF and with PUM1 PUF domain R3-PWS were 2.3 log2 enrichment (interaction score) and 1.88 log2 enrichment (interaction score), respectively.
Consider “GGCUAGAACUAGUGGAUCCCCCGGCGCCCGGCGGCUCGAGCCCGGGUAAGUUUAAAUAGUCUGCAUGCCGCCGGGCGCCAUGCCUGCAGGUCGACUCUAGAAAACAUG”, for which the binding signal with PUM1 PUF domain R7-RSK is 3.42 log2 enrichment (interaction score).
On to “GGCUAGAACUAGUGGAUCCCCCGGCGCCCGGCGGCUCGAGCCCGGGUAAGCGUAAAUAGUCUGCAUGCCGCCGGGCGCCAUGCCUGCAGGUCGACUCUAGAAAACAUG”, for which the binding signal is 4.84 log2 enrichment (interaction score) with PUM1 PUF domain R8-WWR and 5.24 log2 enrichment (interaction score) with PUM1 PUF domain R8-GWN.
Consider “GGCUAGAACUAGUGGAUCCCCCGGCGCCCGGCGGCUCGAGCCCGGGUAAGUGUAAAUUGUCUGCAUGCCGCCGGGCGCCAUGCCUGCAGGUCGACUCUAGAAAACAUG”, for which the values for the binding signal with PUM1 PUF domain R1-TLR and with PUM1 PUF domain R1-YCR were 1.83 log2 enrichment (interaction score) and 7.79 log2 enrichment (interaction score), respectively.
As to “GGCUAGAACUAGUGGAUCCCCCGGCGCCCGGCGGCUCGAGCCCGGGUAAGUGUCAAUAGUCUGCAUGCCGCCGGGCGCCAUGCCUGCAGGUCGACUCUAGAAAACAUG”, the binding signal in the assay with PUM1 PUF domain R5-RMW was 3.01 log2 enrichment (interaction score).
For “GGCUAGAACUAGUGGAUCCCCCGGCGCCCGGCGGCUCGAGCCCGGGUAAGUGUAAAUAGUCUGCAUGCCGCCGGGCGCCAUGCCUGCAGGUCGACUCUAGAAAACAUG”, the binding signal with PUM1 PUF domain R8-WWR is 4.62 log2 enrichment (interaction score); with PUM1 PUF domain R3-SPF, 4.55 log2 enrichment (interaction score); in the assay with PUM1 PUF domain R8-GWN, 3.4 log2 enrichment (interaction score); with PUM1 PUF domain R6-RYR, 3.26 log2 enrichment (interaction score); with PUM1 PUF domain R3-PWS, 4.23 log2 enrichment (interaction score).
“GGCUAGAACUAGUGGAUCCCCCGGCGCCCGGCGGCUCGAGCCCGGGUAAGUGAAAAUAGUCUGCAUGCCGCCGGGCGCCAUGCCUGCAGGUCGACUCUAGAAAACAUG”: the binding signal with PUM1 PUF domain R6-RYR was 1.38 log2 enrichment (interaction score).
Take “GGCUAGAACUAGUGGAUCCCCCGGCGCCCGGCGGCUCGAGCCCGGGUAAGUGUAAAUCGUCUGCAUGCCGCCGGGCGCCAUGCCUGCAGGUCGACUCUAGAAAACAUG”: the binding signal with PUM1 PUF domain R1-TLR is 4.21 log2 enrichment (interaction score); in the assay with PUM1 PUF domain R1-YCR, 7.03 log2 enrichment (interaction score).
Consider “GGCUAGAACUAGUGGAUCCCCCGGCGCCCGGCGGCUCGAGCCCGGGUAAGUCUAAAUAGUCUGCAUGCCGCCGGGCGCCAUGCCUGCAGGUCGACUCUAGAAAACAUG”, for which, in the assay with PUM1 PUF domain R7-RSK, the binding signal is 3.84 log2 enrichment (interaction score).
As for “GGCUAGAACUAGUGGAUCCCCCGGCGCCCGGCGGCUCGAGCCCGGGUAAGUGUUAAUAGUCUGCAUGCCGCCGGGCGCCAUGCCUGCAGGUCGACUCUAGAAAACAUG”, the binding signal with PUM1 PUF domain R5-RMW is 0.73 log2 enrichment (interaction score).
